Source: PubChem BioAssay
Only some compounds are listed: those with a hit (about 2.8% of all), similar ones and a draw of the others.
IP6K1 inhibitor: blocks human inositol hexakisphosphate kinase 1; AID 1645851; hit rate 0.81% among 140,000; Q92551; activity change, % (series mostly up to about 58 µM); IP6K1 kinase, ADP-Glo luminescence, 2 h; active compounds read low; in the data active = activity change below about -25%; also: % is scaled to controls: 0 for no effect and ±100 for the full control effect
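ADP-Glo luminescence measures ADP made by human IP6K1 during a 2 h RT reaction with ATP/IP6 (mix at 1.3 mM/130 uM); top library doses 57.5 and 19.1 uM final.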
KDM5B inhibitor: blocks human KDM5B histone demethylase activity; Potency, µM (series often up to 57.7 µM), most hits filed as inhibitors; AID 1347165; hit rate 2.6% among 220,000; Q9UGL1; KDM5B demethylase, FDH-coupled NADH fluorescence (FDH is formaldehyde dehydrogenase); also: potency is read from the fitted curve at half-maximal effect; 0% is about no effect; nearly all actives have a fitted effect of over 70% in size
Target sequence (Q9UGL1 whole entry, looked up): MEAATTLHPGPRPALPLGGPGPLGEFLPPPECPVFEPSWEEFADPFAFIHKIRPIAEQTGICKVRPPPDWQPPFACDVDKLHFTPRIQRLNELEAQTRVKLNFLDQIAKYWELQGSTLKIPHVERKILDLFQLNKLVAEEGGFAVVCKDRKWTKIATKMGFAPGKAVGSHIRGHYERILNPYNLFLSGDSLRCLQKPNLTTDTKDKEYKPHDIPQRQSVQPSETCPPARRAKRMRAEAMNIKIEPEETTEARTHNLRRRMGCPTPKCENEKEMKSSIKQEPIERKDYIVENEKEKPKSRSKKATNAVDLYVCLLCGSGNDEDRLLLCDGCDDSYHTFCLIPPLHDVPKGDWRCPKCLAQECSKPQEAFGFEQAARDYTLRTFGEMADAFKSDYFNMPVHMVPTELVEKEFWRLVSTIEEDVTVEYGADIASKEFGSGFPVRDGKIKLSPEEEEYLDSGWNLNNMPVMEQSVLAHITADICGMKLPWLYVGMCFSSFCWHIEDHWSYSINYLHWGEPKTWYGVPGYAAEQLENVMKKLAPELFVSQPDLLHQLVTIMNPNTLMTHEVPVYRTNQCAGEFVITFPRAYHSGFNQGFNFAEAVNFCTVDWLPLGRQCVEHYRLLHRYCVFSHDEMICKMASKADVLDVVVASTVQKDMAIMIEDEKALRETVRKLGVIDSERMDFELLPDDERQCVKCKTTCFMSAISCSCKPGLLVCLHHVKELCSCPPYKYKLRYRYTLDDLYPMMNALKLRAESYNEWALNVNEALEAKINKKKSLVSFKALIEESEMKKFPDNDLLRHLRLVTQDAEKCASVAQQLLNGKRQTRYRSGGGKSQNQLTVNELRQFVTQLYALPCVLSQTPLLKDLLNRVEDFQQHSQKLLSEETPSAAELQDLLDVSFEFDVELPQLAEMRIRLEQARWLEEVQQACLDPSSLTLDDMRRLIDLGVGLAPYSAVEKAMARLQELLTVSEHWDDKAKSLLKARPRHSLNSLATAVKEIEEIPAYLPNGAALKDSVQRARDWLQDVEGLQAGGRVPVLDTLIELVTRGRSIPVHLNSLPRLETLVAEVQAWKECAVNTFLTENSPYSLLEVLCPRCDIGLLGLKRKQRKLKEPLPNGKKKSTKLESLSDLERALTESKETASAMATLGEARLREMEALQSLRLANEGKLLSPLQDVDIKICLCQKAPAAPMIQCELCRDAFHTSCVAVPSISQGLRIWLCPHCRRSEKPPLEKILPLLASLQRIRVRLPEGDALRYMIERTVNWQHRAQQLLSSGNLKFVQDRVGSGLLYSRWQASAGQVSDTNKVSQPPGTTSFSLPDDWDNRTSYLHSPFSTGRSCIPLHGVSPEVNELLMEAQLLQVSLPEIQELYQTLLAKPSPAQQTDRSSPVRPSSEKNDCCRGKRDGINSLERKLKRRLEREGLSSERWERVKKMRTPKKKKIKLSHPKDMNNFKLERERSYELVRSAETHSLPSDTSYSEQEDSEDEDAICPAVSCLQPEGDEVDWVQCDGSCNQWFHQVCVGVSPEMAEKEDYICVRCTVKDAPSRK
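Compound dilutions met 200 nM (final) KDM5BΔAP for 10 min at room temperature before substrate addition. The substrate mix held 12.5 µM H3K4me3 with cofactors 25 µM α-ketoglutarate and 50 µM Fe²⁺. NADH signal gain over 30 min defined activity.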
Active calls of the source: *; i = inactive; ? = inconclusive; nt = not tested or not shown.

SMILES	IP6K1 inhibitor	KDM5B inhibitor
c1csc(-c2nc3nccc(-c4ccsc4)n3n2)c1	8	?
CCC1Oc2ccc(NC(=O)c3ccccc3OC(C)=O)cc2CN(Cc2ccccc2F)C1=O (stereo not drawn)	0	25µM*
c1coc(-c2ccnc3nc(-c4cccs4)nn23)c1	2	28µM*
CCOc1cc(C2C(C(=O)OC)=C(C)NC3=C2C(=O)c2ccccc23)ccc1OCc1ccccc1 (stereo not drawn)	nt	i
CCN(CC(C)(C)C)C(=O)CC1COc2ccc(C(=O)N(C)C)cc2N1C (stereo not drawn)	-4	?
O=C(NC1CC1)c1nc(-c2cc(Cl)cc(Cl)c2)c2ccccn12	-6	?
Cc1cc(C)n(Cc2ccc(C(=O)NN)o2)n1	nt	i
Cc1cc(C(=O)OCC(=O)NC2(C#N)CCCCC2)c2ccccc2n1	nt	i
CCCc1cc(CN(C)c2nc(CCN)nc3sc(C)c(C)c23)[nH]n1	19	22µM*
COc1cccc(-c2nc3cnccn3c2NCCC(=O)N2CCN(C(C)C)CC2)c1	6	28µM*
O=C(NCCc1ccc(Cl)cc1)c1nc(-c2cccc(C(F)(F)F)c2)c2ccccn12	-3	25µM*
CCC(CO)NC(=O)c1nc(Cc2c[nH]c3ccccc23)no1 (stereo not drawn)	nt	i
CC1(CNc2ccccc2)COc2ccc(C(=O)N3CCN(c4ccccn4)CC3)cc2N1 (stereo not drawn)	-5	?
O=C(Nc1ccccc1)N1CCC(CCc2nc(C3CCOCC3)no2)CC1	7	nt
COc1cc2c(cc1OC)C(C[C@H]1CN(C(=O)Nc3cccc(C(C)=O)c3)CC[C@H]1CC(=O)O)=NCC2	5	28µM*
CC(C)n1nc(C(=O)NCCCN2CCCC2=O)c2ccccc2c1=O	nt	i
COc1ccc(NC(=O)c2ccc3c(c2)OCCN(c2ccccc2)C3)cn1	-6	?
Cc1nc2scc(CC(=O)NCc3ccco3)n2c(=O)c1-c1cc(C)n(-c2cc(F)ccc2F)n1	-5	25µM*
CCCNc1nc(-c2cc(C)n(NC(=O)c3nn(C)c(=O)c4ccccc34)c2C)cs1	nt	i
Cc1ccc(NC(=O)C(Sc2nnc(-c3ccco3)n2N)c2ccccc2)cc1 (stereo not drawn)	nt	i
COCCn1cnnc1SCc1ccc(OC)c(F)c1	nt	i
CCOc1cc(C(=O)NNC(=S)NCCCOC)cc(OCC)c1OCC	nt	i
CC(C)N1CCN(C(=O)CCC[C@@H]2[C@H]3CCCN4CCC[C@@H](CN2Cc2ccccc2)[C@@H]34)CC1	-6	i
COc1cc(F)ccc1-c1nc(-c2c(C)noc2C)cc2[nH]c(C)cc12	-24	35µM*
O=C(NC1CCCN(c2ccc3nnc(C4CC4)n3n2)C1)c1cccc(Cl)c1 (stereo not drawn)	1	nt
SMILES	IP6K1 inhibitor	KDM5B inhibitor
O=c1ncn(CC2CC2)c2ccc(-c3ccc(F)cc3F)nc12	-10	32µM*
CC(NC(=O)CNC(=O)c1ccc(N2CCCC2=O)cc1)c1ccc(Cl)cc1Cl (stereo not drawn)	nt	i
Cc1cc(C)c(CNC(=O)c2nc(-c3cccc(F)c3)cc3c2ccn3C)c(=O)[nH]1	-4	i
COc1ccccc1-c1nc(C(=O)NC2CC2)n2ccncc12	4	35µM*
COCCN(Cc1nccs1)C(=O)c1cnc(-c2ccccn2)[nH]c1=O	21	11µM*
O=C(Nc1ccc(Cl)cc1)c1nc2c(o1)CCN(Cc1nccs1)CC2	10	i
Fc1ccc(Cc2nc3nccc(-c4ccc5c(c4)OCCCO5)n3n2)cc1	-6	?
CN1CCC2(C1)CN(CC1CCOCC1)c1ccc(C(=O)NCC(F)(F)F)cc12 (stereo not drawn)	4	35µM*
CC(C)NC(=O)NC1CCN(C(=O)c2ccc(-c3ncccc3C#N)cc2)CC1	24	nt
Cc1oc(-c2ccccc2Cl)nc1CSc1nc2ccncc2[nH]1	nt	i
CCCn1nc(C(=O)NCC(=O)Nc2ccc(F)c(F)c2)c2ccccc2c1=O	nt	i
O=C(CCC1CCN(S(=O)(=O)c2ccccc2)CC1)NCc1ccc(F)cc1	8	i
CC(=O)Nc1ccc(CNC(=O)C2CCC(C(C)(C)C)CC2)cc1 (stereo not drawn)	nt	i
COc1ccc(-c2noc([C@@H]3CCCN3C(=O)Cc3cccc(F)c3)n2)cc1OC	-1	25µM*
Cc1cc(C(=O)CN2CCN(Cc3ccc(C#N)cc3)CC2)c(C)n1Cc1cccs1	nt	i
COc1ccc(-c2ccc(C(=O)NCc3ccccc3F)cc2)nn1	9	nt
